In PubChem BioAssay (Tox21):
Unmarked numbers belong to inactive results. The call rests on the fitted dose curve.
On the % scale 0 is the no-effect control and ±100 the full control effect.

Each compound was assayed against Muscarinic acetylcholine receptor M1 (Homo sapiens) (UniProt P11229) (assay: Cholinergic receptor muscarinic 1 (CHRM1) small molecule agonists, cell-based qHTS assay (AID 1963589; further: nearly all actives have a fitted effect of over 35% in size)). Conditions: CHRM1-CHO cells, agonist mode, calcium flux fluorescence; series mostly up to 76.8 µM; activation: at the top concentration.
Muscarinic acetylcholine receptor M1 (Homo sapiens), sequence (P11229 whole entry, looked up): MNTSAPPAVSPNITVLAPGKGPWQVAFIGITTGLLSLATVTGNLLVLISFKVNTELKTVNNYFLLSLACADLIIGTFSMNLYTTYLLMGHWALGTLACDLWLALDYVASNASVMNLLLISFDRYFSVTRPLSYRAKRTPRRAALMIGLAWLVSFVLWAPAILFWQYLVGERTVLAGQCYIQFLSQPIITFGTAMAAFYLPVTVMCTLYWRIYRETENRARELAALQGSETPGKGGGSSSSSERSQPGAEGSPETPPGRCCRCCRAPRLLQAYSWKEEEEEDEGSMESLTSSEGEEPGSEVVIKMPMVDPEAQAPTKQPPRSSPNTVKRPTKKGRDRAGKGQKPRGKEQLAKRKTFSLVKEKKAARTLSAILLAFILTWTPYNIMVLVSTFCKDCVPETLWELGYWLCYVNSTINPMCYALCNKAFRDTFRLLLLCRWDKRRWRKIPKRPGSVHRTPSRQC
Excerpt: National Center for Advancing Translational Sciences [NCATS]
Division of Preclinical Innovation [DPI]
U.S. Environmental Protection Agency [EPA]
National Institutes of Environmental Health Sciences [NIEHS]
National Toxicology Program [NTP]
U.S. Food and Drug Administration [FDA]
The CHRM1 is a muscarinic receptor. This receptor plays a crucial role in learning and memory processes and has long been identified as a promising therapeutic target for the improvement of cognitive decline in Alzheimer's disease (AD). The CHRM1-CHO cell line stably expressing human muscarinic acetylcholine receptor M1 (CHRM1) can be used for screening agonists and antagonists of interactions between CHRM1 and its ligands. The CHRM1-CHO Calcium Flux Assay is a homogeneous fluorescence-based assay for detecting the intracellular calcium level using FDSS kinetic plate reader system.
CHRM1-CHO cells were dispensed at 1000 cells/3uL/well in 1536-well black-clear bottom plates using a Multidrop Dispenser. After the assay plates were incubated at a 37 C/5% CO2 incubator for 18 h, 3 uL of Dye Loading Buffer was transferred to the assay plate by a Flying Reagent Dispenser. The assay plates were incubated at 37 C for 1h. For agonist mode, 23 nL of compounds dissolved in DMSO, positive controls or DMSO only was transferred to the assay plate by a pin tool. […] Each test compound was measured at 15 concentrations in three independent runs.
`O=C(O)Cc1csc(-c2ccc(Cl)cc2)n1` was tested, and the “activation” value was -0.149% [at 35.3 µM]. In the case of `C=C[C@@H](C)CCC=C(C)C`, the “activation” value is reported as -0.0013%. With `COC(=O)c1ccc(NC(C)=O)cc1OC` the “activation” value was 0% [at 35.3 µM]. In the case of `CCCCC(CC)C(=O)OC(C)C` (stereo not given), the “activation” value is reported as 0.103%. `CCCCOC(=O)[C@@H](C)Oc1ccc(Oc2ccc(C(F)(F)F)cn2)cc1` was tested, and the “activation” value was -0.396%. `CCCCCOC(=O)CCCC` was tested, and the “activation” value was 14.7%. For `COc1ccc([C@@H]2Sc3ccccc3NC(=O)[C@@H]2O)cc1`, the “activation” value was -0.34% [at 35.3 µM]. `CCC(C)COC(=O)CC(C)C` (stereo not given) was tested, and the “activation” value was 1.84%. For `O=C(c1ccc(O)cc1)c1ccc(Cl)cc1`, the “activation” value was 3.15%. For `CCCCCCC(CCCCCCCCCCC(=O)OCC(COC(C)=O)OC(C)=O)OC(C)=O` (stereo not given), the “activation” value was 0.0376% [at 35.3 µM]. In the case of `CCOC(=O)COC(=O)c1ccccc1C(=O)OCC`, the “activation” value is reported as -0.806%. With `Cn1cnc2ncnc(N)c21` the “activation” value was -0.135% [at 35.3 µM]. For `CC1CCC(C(C)CS)CC1S` (stereo not given), the “activation” value was -0.186%. `C[C@@H]1O[C@@H](O[C@@H]2[C@@H](O)[C@H](OCCc3ccc(O)c(O)c3)O[C@H](CO[C@@H]3O[C@H](CO)[C@@H](O)[C@H](O)[C@H]3O)[C@H]2OC(=O)/C=C/c2ccc(O)c(O)c2)[C@H](O)[C@H](O)[C@H]1O` was tested, and the “activation” value was 0.719%. `CC1=C(C)C(=O)C(CCCCC#CCCCC#CCO)=C(C)C1=O` was tested, and the “activation” value was -0.0241% [at 35.3 µM]. For `O=C(CN1CCN(Cc2ccc3c(c2)OCO3)CC1)N1c2ccccc2Sc2ccccc21`, the “activation” value was 0.81% [at 35.3 µM]. With `C[C@]12CCC(=O)C=C1CC[C@@H]1[C@@H]2[C@@H](O)C[C@@]2(C)[C@H]1CC[C@]2(O)C(=O)COC(=O)CCC(=O)O` the “activation” value was 0.0273% [at 35.3 µM]. `O=Cc1ccccc1[N+](=O)[O-]` was tested, and the “activation” value was -0.0694%. `Cc1cc(S(=O)(=O)O)c(N)cc1Cl` was tested, and the “activation” value was -0.272%. Work on `COc1cc(C(C)C)ccc1C` yielded an activation of -0.0401% [at 15.8 µM]. For `CC(C(=O)O)c1ccc(/C=C2\CCCCC2=O)cc1` (stereo not given), the “activation” value was -0.299% [at 35.3 µM]. `COC(=O)C1=C(C)NC(C)=C(C(=O)OCCN2CCN(C(c3ccccc3)c3ccccc3)CC2)C1c1cccc([N+](=O)[O-])c1` (stereo not given) was tested, and the “activation” value was -1.23% [at 35.3 µM]. For `Clc1ccc(C(Cn2ccnc2)OCc2c(Cl)cccc2Cl)c(Cl)c1` (stereo not given), the “activation” value was 18.1% [at 35.3 µM]. With `O=C1OCc2ccccc21` the “activation” value was -0.716%. For `Cc1ccc(CCn2c3c(c4cc(Cl)ccc42)CN(C)CC3)cn1`, the “activation” value was -0.373% [at 35.3 µM]. In the case of `CCCCCCCCCC(=O)N(C)C`, the “activation” value is reported as -0.758%. In the case of `O=C(OCCN1CCOCC1)c1cccnc1Nc1cccc(C(F)(F)F)c1`, the “activation” value is reported as 0.876% [at 35.3 µM]. With `O=C(/C=C/c1ccccc1)OC/C=C/c1ccccc1` the “activation” value was -0.634%. `COc1ccc(C(=O)c2ccc(OC)cc2O)c(O)c1` was tested, and the “activation” value was -0.114%. With `Cc1c(F)cc2c(=O)c(C(=O)O)cn3c2c1CCC3C` (stereo not given) the “activation” value was 10.1% [at 35.3 µM]. In the case of `Cc1cc(CC(=O)O)c(C)n1-c1ccc(Cl)cc1`, the “activation” value is reported as -0.739% [at 35.3 µM]. With `CC1CCCCC1` the “activation” value was -0.173%. `C/C=C(\C)C#N` was tested, and the “activation” value was -0.341%. In the case of `COc1cc(NS(=O)(=O)c2ccc(N)cc2)ncn1`, the “activation” value is reported as -2.14% [at 35.3 µM]. `CCCC(c1cc(C(C)(C)C)c(O)cc1C)c1cc(C(C)(C)C)c(O)cc1C` was tested, and the “activation” value was -0.0677%. For `CCC(C(=O)O)c1ccc(N2Cc3ccccc3C2=O)cc1` (stereo not given), the “activation” value was 13% [at 35.3 µM]. `N[C@H]1C(O)O[C@H](CO)[C@H](O)[C@@H]1O` (stereo not given in full) was tested, and the “activation” value was 0.952%. With `CC1=C(C)C(=O)C(C(CCCCCC(=O)O)c2ccccc2)=C(C)C1=O` (stereo not given) the “activation” value was 6.61% [at 35.3 µM]. For `C[Si](C)(CCCN)O[Si](C)(C)CCCN`, the “activation” value was -0.598%. For `Cc1ccc(N)nc1`, the “activation” value was 0.146%.
